FBW7 activator – FBW7 E3 ligase activators, primary screen, biochemical, AlphaScreen, human; 650,000 tested, 0.13% active; AlphaScreen FBW7–phospho-cyclin E peptide binding, activator screen; normalized activity (activation), % at 26.1 µM; F-box/WD repeat-containing protein 7 (Homo sapiens), Q969H0; AID 1259310, 2017; in the data active = normalized activity above about 1.9%;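 also: purified mutant Fbw7 with reduced substrate affinity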
Target sequence (Q969H0 whole entry, looked up): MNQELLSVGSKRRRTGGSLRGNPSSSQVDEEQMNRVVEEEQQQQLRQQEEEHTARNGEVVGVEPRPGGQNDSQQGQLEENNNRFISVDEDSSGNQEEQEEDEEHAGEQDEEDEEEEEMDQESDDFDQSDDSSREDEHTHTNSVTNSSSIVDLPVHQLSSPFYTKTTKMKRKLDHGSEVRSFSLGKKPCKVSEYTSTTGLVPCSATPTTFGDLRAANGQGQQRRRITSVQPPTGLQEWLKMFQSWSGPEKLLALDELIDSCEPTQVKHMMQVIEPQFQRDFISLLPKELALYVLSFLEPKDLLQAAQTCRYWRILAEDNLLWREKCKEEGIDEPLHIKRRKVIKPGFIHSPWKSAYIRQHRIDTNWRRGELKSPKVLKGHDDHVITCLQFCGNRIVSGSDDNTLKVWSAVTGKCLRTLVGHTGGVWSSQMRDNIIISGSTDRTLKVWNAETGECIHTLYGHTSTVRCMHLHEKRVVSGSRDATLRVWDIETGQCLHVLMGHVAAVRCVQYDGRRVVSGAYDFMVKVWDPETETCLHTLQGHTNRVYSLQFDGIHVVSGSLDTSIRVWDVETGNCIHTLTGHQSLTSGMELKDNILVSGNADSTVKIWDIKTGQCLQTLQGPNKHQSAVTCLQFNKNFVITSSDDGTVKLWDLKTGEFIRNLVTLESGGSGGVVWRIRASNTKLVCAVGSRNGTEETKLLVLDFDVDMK
GPR151 activ – activators of human GPR151, primary screen, cell-based, PathHunter beta-arrestin, luminescence. PathHunter beta-arrestin GPR151 cells. activation, % at 11.2 µM. 650,000 tested, 1% active. AID 1508602, 2020; in the data active = activation above about 4.9%
TEAD-YAP inh – TEAD-YAP interaction inhibition, primary screen, TEAD-YAP interaction inhibitor project, luminescence, HEK-TIYL cells. AID 1259422, 2018. TEAD-Gal4/YAP UAS-luciferase luminescence. inhibition, % at 9.12 µM. 640,000 tested, 1.4% active; in the data active = inhibition above about 32%
MITF primary – MITF inhibitors, primary screen, biochemical, AlphaScreen, human. AlphaScreen MITF homodimerization, bead proximity signal. inhibition, % at 2.6 µM. Microphthalmia-associated transcription factor (Homo sapiens), O75030. 650,000 tested, 0.91% active; in the data active = inhibition above about 50%
Numbers stand for hits. The list is not random: actives were taken first. Their share in the collection is about 3.5%.

What do the screens show for `COC(=O)c1c(-c2ccccc2Cl)csc1NC(=O)/C=C/C(=O)O`?
FBW7 activator: inactive; GPR151 activ: inactive; TEAD-YAP inh: 42; MITF primary: inactive

How did C=CCNCCOc1ccc(C)cc1Br do in these assays?
FBW7 activator: inactive; GPR151 activ: inactive; TEAD-YAP inh: inactive; MITF primary: inactive

What do the screens show for `O=C(Cc1ccc(F)cc1)Nc1c2c(nn1-c1ccccc1)CS(=O)C2` (stereo not given)?
FBW7 activator: inactive; GPR151 activ: inactive; TEAD-YAP inh: inactive; MITF primary: inactive

How did Cc1cc(NCCOc2ccccc2)nc(NC2CCN(Cc3ccccc3)CC2)n1 do in these assays?
FBW7 activator: inactive; GPR151 activ: inactive; TEAD-YAP inh: inactive; MITF primary: inactive

Results for COCCCNC(=O)c1ccc2c(c1)nc(C)n2-c1cc(C)ccc1OC ?
FBW7 activator: inactive; GPR151 activ: inactive; TEAD-YAP inh: 56; MITF primary: inactive

Results for CCOc1cc(C=O)ccc1OCCN1CCOCC1 ?
FBW7 activator: inactive; GPR151 activ: inactive; TEAD-YAP inh: inactive; MITF primary: inactive

How did COc1ccc(CNC(=O)c2cc3c(C)nc4ccccc4c3o2)c(OC)c1 do in these assays?
FBW7 activator: inactive; GPR151 activ: inactive; TEAD-YAP inh: 34; MITF primary: inactive

What do the screens show for `COc1ccc(-c2cn3cc(-c4cccc([N+](=O)[O-])c4)nc3n2C)cc1`?
FBW7 activator: inactive; GPR151 activ: inactive; TEAD-YAP inh: 98; MITF primary: inactive

What do the screens show for `COc1ccc(-c2cccc3cnc(Nc4ccc(-n5cnc(C)n5)cc4)nc23)cc1F`?
FBW7 activator: inactive; GPR151 activ: inactive; TEAD-YAP inh: inactive; MITF primary: inactive

Results for Cc1nc(NC(=O)c2sc3nc4cc5c(cc4cc3c2N)OCO5)sc1C ?
FBW7 activator: inactive; GPR151 activ: inactive; TEAD-YAP inh: inactive; MITF primary: inactive

Results for COc1ccc(CNC(=O)CSc2nc3cc4c(cc3cc2C#N)OCCO4)cc1 ?
FBW7 activator: inactive; GPR151 activ: inactive; TEAD-YAP inh: 61; MITF primary: inactive

Results for O=C(CSc1ncnc2c1nnn2Cc1ccccc1F)N1CCCCC1 ?
FBW7 activator: inactive; GPR151 activ: inactive; TEAD-YAP inh: inactive; MITF primary: inactive

Results for CC(=O)NC(C(=O)NC(Cc1ccccc1)C(N)=O)C(C)C (stereo not given) ?
FBW7 activator: 2.0; GPR151 activ: inactive; TEAD-YAP inh: inactive; MITF primary: inactive

What do the screens show for `O=[N+]([O-])c1ccc(-c2nc(C=Nc3ccc(Br)cc3)c(O)o2)cc1`?
FBW7 activator: inactive; GPR151 activ: inactive; TEAD-YAP inh: inactive; MITF primary: inactive

What do the screens show for `O=S(=O)(c1ccc(Cl)cc1)N1CCN(Cc2ccc(F)cc2)CC1`?
FBW7 activator: inactive; GPR151 activ: inactive; TEAD-YAP inh: inactive; MITF primary: inactive

How did CCC(=O)NC(c1ccc(C)cc1)c1ccc2cccnc2c1O (stereo not given) do in these assays?
FBW7 activator: inactive; GPR151 activ: inactive; TEAD-YAP inh: 88; MITF primary: inactive

What do the screens show for `O=C(N/N=C/c1ccccn1)c1ccc([N+](=O)[O-])cc1Cl`?
FBW7 activator: inactive; GPR151 activ: inactive; TEAD-YAP inh: inactive; MITF primary: inactive

How did CC1(C)Cc2ccccc2/C(=C/C(=O)c2ccccc2[N+](=O)[O-])N1 do in these assays?
FBW7 activator: inactive; GPR151 activ: inactive; TEAD-YAP inh: inactive; MITF primary: inactive

How did Cc1nnc(C2CCCN(C(=O)c3ccc(Cl)cc3)C2)s1 (stereo not given) do in these assays?
FBW7 activator: inactive; GPR151 activ: inactive; TEAD-YAP inh: inactive; MITF primary: inactive

What do the screens show for `N#Cc1c(/N=c2\oc3ccccc3cc2C(=O)Nc2ccccc2)sc2c1CCCC2`?
FBW7 activator: inactive; GPR151 activ: inactive; TEAD-YAP inh: inactive; MITF primary: inactive

What do the screens show for `CCOCCCNC(=O)c1ccc2nc(-c3ccco3)c(-c3ccco3)nc2c1`?
FBW7 activator: inactive; GPR151 activ: inactive; TEAD-YAP inh: inactive; MITF primary: inactive

What do the screens show for `O=C(c1coc(=O)c2ccccc12)N1CCN(c2ccccc2F)CC1`?
FBW7 activator: inactive; GPR151 activ: inactive; TEAD-YAP inh: inactive; MITF primary: inactive

Results for Cc1csc(NC(=O)C(Cc2c[nH]c3ccccc23)NC(=O)OC(C)(C)C)n1 (stereo not given) ?
FBW7 activator: inactive; GPR151 activ: inactive; TEAD-YAP inh: 40.6; MITF primary: inactive

Results for O=C(CCN1CCN(c2ccc([N+](=O)[O-])cc2)CC1)Nc1ccc(Cl)cc1 ?
FBW7 activator: inactive; GPR151 activ: inactive; TEAD-YAP inh: inactive; MITF primary: inactive

How did Nc1nc(Nc2ccc3ncccc3c2)nc2c1ncn2-c1ccccc1 do in these assays?
FBW7 activator: 52; GPR151 activ: inactive; TEAD-YAP inh: 33; MITF primary: inactive

How did COc1ccc(CCNC(=O)c2cccc(Nc3ccc(N4CCOCC4)cc3)n2)cc1 do in these assays?
FBW7 activator: inactive; GPR151 activ: inactive; TEAD-YAP inh: 59; MITF primary: inactive

Results for Cc1nn(C)c(C)c1-c1nc(NCCN2CCOCC2)c2ncn(Cc3ccc(C(F)(F)F)cc3)c2n1 ?
FBW7 activator: inactive; GPR151 activ: inactive; TEAD-YAP inh: inactive; MITF primary: inactive

What do the screens show for `COc1ccc(-n2ncc3c(Nc4ccc(OC)c(Cl)c4)ncnc32)cc1`?
FBW7 activator: inactive; GPR151 activ: inactive; TEAD-YAP inh: 53.7; MITF primary: inactive

Results for CC(C)n1cnc2c(NCc3ccccc3)nc(-c3ccc(N4CCOCC4)nc3)nc21 ?
FBW7 activator: inactive; GPR151 activ: inactive; TEAD-YAP inh: inactive; MITF primary: inactive

How did CC(=O)N[C@@H]1c2ccccc2C2(CCN(C(=O)C3CCCC3)CC2)[C@H]1OCc1ccccn1 do in these assays?
FBW7 activator: inactive; GPR151 activ: inactive; TEAD-YAP inh: inactive; MITF primary: inactive

Results for CCCCN(CCCC)C(=O)Cc1cccs1 ?
FBW7 activator: inactive; GPR151 activ: inactive; TEAD-YAP inh: 44; MITF primary: inactive

Results for O=C(N/N=C/c1cccnc1)c1ccc(Br)o1 ?
FBW7 activator: inactive; GPR151 activ: inactive; TEAD-YAP inh: inactive; MITF primary: inactive

How did O=C(NCCc1ccccc1)c1ccc(OC2CCN(C(=O)c3cscn3)CC2)cc1 do in these assays?
FBW7 activator: inactive; GPR151 activ: inactive; TEAD-YAP inh: 64.4; MITF primary: inactive

What do the screens show for `CC(C)(C)OC(=O)N1CCC(Nc2nccc(-c3ccc(S(C)(=O)=O)cc3)n2)CC1`?
FBW7 activator: inactive; GPR151 activ: inactive; TEAD-YAP inh: inactive; MITF primary: inactive

How did O=C(NCc1ccco1)c1cc([N+](=O)[O-])ccc1N1CCCCC1 do in these assays?
FBW7 activator: inactive; GPR151 activ: inactive; TEAD-YAP inh: inactive; MITF primary: inactive

What do the screens show for `COc1cc([N+](=O)[O-])ccc1N/C=C/C(=O)c1ccc(C)o1`?
FBW7 activator: inactive; GPR151 activ: inactive; TEAD-YAP inh: 35; MITF primary: inactive

How did N#C/C(=C\c1ccc(N2CCOCC2)cc1)c1nc2ccccc2s1 do in these assays?
FBW7 activator: inactive; GPR151 activ: inactive; TEAD-YAP inh: 39; MITF primary: inactive

Screening data: PubChem BioAssay, The Scripps Research Institute Molecular Screening Center
